# Measurements as given in PubChem BioAssay (NCI).
# The panel holds about 83,000 compounds, 20% with a hit somewhere; the sample as a whole holds those more often.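 48-hour exposure, single concentration, 96-well plates; percent growth endpoint where 0 means no net growth. Active: below 10.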 Activity calls are given as the source filed them.
# System: SN12C renal
# Test: NCI-60 one-dose screen, 48 h (100 = growth as untreated, 0 = no growth, -100 = all killed)
# Settings: 10 µM unless noted
row,SMILES,growth
1,O=C(Nn1c(NCC(=O)N2c3ccccc3Sc3ccccc32)nnc1-c1ccc(O)cc1)c1ccccc1,90.9% (inactive)
2,N#C/C(=C\c1cccc2cnccc12)n1nnc2cccc(F)c21,17.7% (inactive)
3,O=C(S)CNC(=O)c1ccccc1,95.6% (inactive)
4,CN(C)c1ccc2nc3ccc(=[N+](C)C)c([N+](=O)[O-])c-3sc2c1,39.6% (inactive)
5,O=C1c2ccccc2NC(n2sc3ccccc3c2=O)N1c1ccccc1 (stereo not given),98.4% (inactive)
6,Cc1nc2ccccc2c(/C=C/c2ccccc2)c1C(=O)/C=C/c1ccc(C(F)(F)F)cc1,-61.5% (active)
7,CCOC(=O)c1nc(Nc2ccc(C(C)=O)cc2)sc1C,104% (inactive)
8,Oc1ccc(Cl)cc1Cc1cc(Cl)cc(Cl)c1O,20.4% (inactive)
9,COc1nc2ccc(C)cc2cc1-c1nc2c(cnn2-c2ccc(Br)cc2)c(=O)[nH]1,48.5% (inactive)
10,CC(=O)OC[C@H]1OC(Sc2sc(C(=O)c3ccc(Cl)cc3)c(N)c2-c2nc3ccccc3s2)[C@H](OC(C)=O)[C@@H](OC(C)=O)[C@@H]1OC(C)=O (stereo not given in full),54.7% (inactive)
11,O=C1NC(=O)C(Cn2cnc3ccccc32)N1 (stereo not given),98.6% (inactive)
12,COc1cc(/C=C/C(=O)/C=C/c2cc(OC)c3c(c2OC)OCO3)c(OC)c2c1OCO2,30.4% (inactive)
13,COc1c(B(O)O)cc(C)cc1-c1nc2ccc3[nH]ncc3c2c2c1CCCC2,52% (inactive)
14,CCCCCCN(CCCCCC)c1ccc(/C=C2/SC(=O)NC2=O)c(C)c1,80.7% (inactive)
15,COC(=O)c1ccc2[nH]c(O)c(C(=Nc3ccc(N(C)C(=O)CN4CCN(C)CC4)cc3)c3ccccc3)c2c1,17.6% (inactive)
